Laboratory results published in PubChem BioAssay AID1159580 (chemical genetic matrix, 2015).
Hit rate of the full screen: of about 5,500 compounds, about 2,000 (36%) were called active. Roughly 18% stayed inconclusive and do not appear here. Cut-off read from the data, not from the text of the source: active = normalized growth mostly below about 0.91 (no sharp cut-off); inconclusive = no clear call, values can overlap the other calls; inactive = mostly above about 0.92. The list shows a part of the results.

Test: chemical genetic growth profiling, strain panel (AID 1159580);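 note: tested at 20 µM; growth read once vehicle control cultures reached saturation at 30 °C; 1 = growth at the plate median or of vehicle wells; lower values mean less growth of the strain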
Settings: growth OD

Measured: normalized growth

CCC(C)C(=O)OC1CC2(C)C(c3ccoc3)OC(=O)CC23OC2(C)OC34C(OC(=O)C(C)C)C3(O)C(OC(=O)C5(C)OC5C)C5(C)CC3(O)C(C)(C5C(=O)OC)C14O2 (stereo unspecified)
inactive: S. cerevisiae deletion strains, locus YAL013W, strain DEP1, stronger effect = lower value 1.02 | S. cerevisiae deletion strains, locus YBR021W, strain FUR4, stronger effect = lower value 1.01 | S. cerevisiae deletion strains, locus YBR229C, strain ROT2, stronger effect = lower value 1 | S. cerevisiae deletion strains, locus YCL029C, strain bik1, stronger effect = lower value 1.04 | S. cerevisiae deletion strains, locus YDL035C, strain GPR1, stronger effect = lower value 0.993 | S. cerevisiae deletion strains, locus YDL074C, strain BRE1, stronger effect = lower value 1.01 | S. cerevisiae deletion strains, locus YDL101C, strain DUN1, stronger effect = lower value 1.02 | S. cerevisiae deletion strains, locus YDL134C, strain PPH21, stronger effect = lower value 1.01 | S. cerevisiae deletion strains, locus YDL185W, strain tfp1, stronger effect = lower value 1.03 | S. cerevisiae deletion strains, locus YDL192W, strain arf1, stronger effect = lower value 1.01 | S. cerevisiae deletion strains, locus YDR101C, strain arx1, stronger effect = lower value 1.02 | S. cerevisiae deletion strains, locus YDR150W, strain NUM1, stronger effect = lower value 1.02 | S. cerevisiae deletion strains, locus YDR162C, strain NBP2, stronger effect = lower value 0.996 | S. cerevisiae deletion strains, locus YDR318W, strain mcm21, stronger effect = lower value 1.03 | S. cerevisiae deletion strains, locus YDR388W, stronger effect = lower value 1.02 | S. cerevisiae deletion strains, locus YDR502C, strain sam2, stronger effect = lower value 1.03 | S. cerevisiae deletion strains, locus YEL061C, strain CIN8, stronger effect = lower value 1.01 | S. cerevisiae deletion strains, locus YER110C, stronger effect = lower value 1.02 | S. cerevisiae deletion strains, locus YER155C, strain BEM2, stronger effect = lower value 1.02 | S. cerevisiae deletion strains, locus YER167W, strain BCK2, stronger effect = lower value 1.02 | S. cerevisiae deletion strains, locus YGL078C, strain dbp3, stronger effect = lower value 1.02 | S. cerevisiae deletion strains, locus YGL086W, strain mad1, stronger effect = lower value 1 | S. cerevisiae deletion strains, locus YGL248W, strain PDE1, stronger effect = lower value 1.01 | S. cerevisiae deletion strains, locus YGR078C, strain PAC10, stronger effect = lower value 1.02 | S. cerevisiae deletion strains, locus YGR135W, strain pre9, stronger effect = lower value 1.03 | S. cerevisiae deletion strains, locus YGR229C, strain SMI1, stronger effect = lower value 1.03 | S. cerevisiae deletion strains, locus YGR252W, strain gcn5, stronger effect = lower value 0.977 | S. cerevisiae deletion strains, locus YHR030C, strain SLT2, stronger effect = lower value 1.02 | S. cerevisiae deletion strains, locus YHR079C, strain IRE1 (second series), stronger effect = lower value 1.02 | S. cerevisiae deletion strains, locus YHR094C, strain hxt1, stronger effect = lower value 1.01 | S. cerevisiae deletion strains, locus YHR129C, strain ARP1, stronger effect = lower value 1.01 | S. cerevisiae deletion strains, locus YHR200W, strain rpn10, stronger effect = lower value 1.04 | S. cerevisiae deletion strains, locus YIL066C, strain RNR3, stronger effect = lower value 1.02 | S. cerevisiae deletion strains, locus YIL073C, strain SPO22, stronger effect = lower value 1 | S. cerevisiae deletion strains, locus YIL125W, strain kgd1, stronger effect = lower value 1.01 | S. cerevisiae deletion strains, locus YIR030C, strain dcg1, stronger effect = lower value 1.02 | S. cerevisiae deletion strains, locus YJL095W, strain BCK1, stronger effect = lower value 1.04 | S. cerevisiae deletion strains, locus YJL134W, strain LCB3, stronger effect = lower value 1.01 | S. cerevisiae deletion strains, locus YJL168C, strain set2, stronger effect = lower value 1.02 | S. cerevisiae deletion strains, locus YJL187C, strain SWE1 (second series), stronger effect = lower value 1.03 | S. cerevisiae deletion strains, locus YJR043C, strain POL32, stronger effect = lower value 1.04 | S. cerevisiae deletion strains, locus YJR075W, strain HOC1, stronger effect = lower value 1.03 | S. cerevisiae deletion strains, locus YKL009W, strain mrt4, stronger effect = lower value 0.994 | S. cerevisiae deletion strains, locus YKL068W, stronger effect = lower value 1.01 | S. cerevisiae deletion strains, locus YKL085W, strain MDH1 (second series), stronger effect = lower value 1.01 | S. cerevisiae deletion strains, locus YKL085W, strain MDH1, stronger effect = lower value 1.01 | S. cerevisiae deletion strains, locus YKL190W, strain CNB1, stronger effect = lower value 1 | S. cerevisiae deletion strains, locus YKR001C, strain vps1, stronger effect = lower value 1.01 | S. cerevisiae deletion strains, locus YLR039C, strain RIC1, stronger effect = lower value 0.862 | S. cerevisiae deletion strains, locus YLR058C, strain SHM2, stronger effect = lower value 0.999 | S. cerevisiae deletion strains, locus YLR102C, strain apc9, stronger effect = lower value 1.01 | S. cerevisiae deletion strains, locus YLR262C, strain YPT6, stronger effect = lower value 0.77 | S. cerevisiae deletion strains, locus YLR268W, strain sec22, stronger effect = lower value 1.05 | S. cerevisiae deletion strains, locus YLR330W, strain CHS5, stronger effect = lower value 1.08 | S. cerevisiae deletion strains, locus YLR342W, strain FKS1 (second series), stronger effect = lower value 1.01 | S. cerevisiae deletion strains, locus YLR371W, strain rom2, stronger effect = lower value 1.03 | S. cerevisiae deletion strains, locus YLR418C, strain cdc73, stronger effect = lower value 0.985 | S. cerevisiae deletion strains, locus YML016C, strain PPZ1, stronger effect = lower value 1 | S. cerevisiae deletion strains, locus YML032C, strain rad52, stronger effect = lower value 1.03 | S. cerevisiae deletion strains, locus YML124C, strain tub3, stronger effect = lower value 1.01 | S. cerevisiae deletion strains, locus YMR078C, strain ctf18, stronger effect = lower value 1.03 | S. cerevisiae deletion strains, locus YMR223W, strain ubp8, stronger effect = lower value 0.999 | S. cerevisiae deletion strains, locus YMR263W, strain SAP30, stronger effect = lower value 1.04 | S. cerevisiae deletion strains, locus YMR307W, strain GAS1, stronger effect = lower value 0.923 | S. cerevisiae deletion strains, locus YNL067W, strain RPL9B, stronger effect = lower value 1.03 | S. cerevisiae deletion strains, locus YNL128W, strain TEP1, stronger effect = lower value 1.01 | S. cerevisiae deletion strains, locus YNL153C, strain GIM3, stronger effect = lower value 1.03 | S. cerevisiae deletion strains, locus YNL233W, strain BNI4, stronger effect = lower value 1.01 | S. cerevisiae deletion strains, locus YNL250W, strain rad50, stronger effect = lower value 1.02 | S. cerevisiae deletion strains, locus YNL271C, strain bni1, stronger effect = lower value 1.03 | S. cerevisiae deletion strains, locus YNL298W, strain CLA4, stronger effect = lower value 1.03 | S. cerevisiae deletion strains, locus YNL307C, strain MCK1, stronger effect = lower value 1.03 | S. cerevisiae deletion strains, locus YNL322C, strain KRE1, stronger effect = lower value 1.02 | S. cerevisiae deletion strains, locus YNR052C, strain pop2, stronger effect = lower value 1.02 | S. cerevisiae deletion strains, locus YOL006C, strain TOP1, stronger effect = lower value 0.923 | S. cerevisiae deletion strains, locus YOL012C, strain htz1 1.81 | S. cerevisiae deletion strains, locus YOL147C, strain pex11, stronger effect = lower value 1.03 | S. cerevisiae deletion strains, locus YOR061W, strain CKA2, stronger effect = lower value 0.991 | S. cerevisiae deletion strains, locus YOR069W, strain VPS5, stronger effect = lower value 1.01 | S. cerevisiae deletion strains, locus YOR136W, strain idh2, stronger effect = lower value 1.01 | S. cerevisiae deletion strains, locus YOR144C, strain elg1, stronger effect = lower value 1.01 | S. cerevisiae deletion strains, locus YOR184W, strain ser1, stronger effect = lower value 1.04 | S. cerevisiae deletion strains, locus YOR316C, strain cot1, stronger effect = lower value 1.02 | S. cerevisiae deletion strains, locus YPL055C, strain LGE1, stronger effect = lower value 1.05 | S. cerevisiae deletion strains, locus YPL241C, strain CIN2, stronger effect = lower value 1.01 | S. cerevisiae deletion strains, locus YPR119W, strain clb2, stronger effect = lower value 1.01 | S. cerevisiae deletion strains, locus YPR141C, strain kar3, stronger effect = lower value 1.03 | S. cerevisiae deletion strains, locus YPR163C, strain tif3, stronger effect = lower value 1.02 | S. cerevisiae deletion strains, locus YPR167C, strain met16, stronger effect = lower value 1.02 | S. cerevisiae deletion strains, strain wtn01, stronger effect = lower value 1.03 | S. cerevisiae strains, strain wild type, stronger effect = lower value 1
